About 8,500 (2.5%) of roughly 340,000 compounds were called active. This is one part of a sample in which actives are shown more often than they occur.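 How the source made its calls: active means melting temperature shift of at least 10% of the positive control shift, at one fixed dose; inactive means the rest.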

This assay deals with Glutamate receptor ionotropic, NMDA 3A (GRIN3A) ligand-binding domain. Put plainly: NR3A LBD thermal stabilization by compounds – biophysical, differential scanning fluorimetry, uHTS, primary screen (AID 1259313). As to conditions: at 25 µM, hits give high values, 0% = protein alone, 100% = glycine-bound protein.
On to `O=C(COC(=O)c1c(Cl)cccc1Cl)Nc1cccc(S(=O)(=O)NC2=NCCCCC2)c1`, for which the Tm shift relative to glycine control was 1.06% (inactive). The figure for `Cc1[nH]n(C)c(=O)c1N=Nc1ccc(S(C)(=O)=O)cc1` is 1.71% (inactive); for `CCOc1ccc(NC(=O)CN(C)C(=O)CSc2ccccc2)cc1OCC` it is -0.35% (inactive). The same measure for `CCCCn1c(N)c(N(CC(C)C)C(=O)CN(C)S(=O)(=O)c2ccc(F)cc2)c(=O)[nH]c1=O`: -1.73% (inactive). Consider `CCOc1ccccc1N1CCN(C(=S)Nc2ccc(S(N)(=O)=O)cc2)CC1`, for which the Tm shift relative to glycine control is 31.7% (active). The same measure for `COc1ccccc1CNS(=O)(=O)c1ccc2c(c1)NC(=O)CS2`: 1.27% (inactive); for `Cc1ccc(C)c(NC(=O)C(OC(=O)c2ccc(C)s2)c2ccccc2)c1` (stereo unspecified): -6.89% (inactive). The same measure for `Cc1cc(C)c2c(-n3cccc3)c(NC(=O)OCc3ccccc3)sc2n1`: 0.08% (inactive); for `COc1cccc(NC(=O)CN(C)C(=O)/C=C/c2cc(OC)ccc2OC)c1`: -3.12% (inactive). The figure for `CC1=NN(c2ccc(Cl)c(C(=O)O)c2)C(=O)/C1=C/c1ccc(-c2ccccc2[N+](=O)[O-])o1` is 31.1% (active).

`CCC1(C(=O)c2ccccc2)C(c2cccc([N+](=O)[O-])c2)C1(C(=O)OC)C(=O)OC` (stereo unspecified): the Tm shift relative to glycine control was -4.39% (inactive).

With `CN(C)Cc1c(C(=O)N/N=C/c2ccccc2OCc2ccc(F)cc2)nnn1-c1nonc1N`, the Tm shift relative to glycine control was 2.67% (inactive).

As for `O=C(CN1CCN(C(=S)NC2CCCC2)CC1)Nc1ccc(Oc2ccccc2)cc1`, the Tm shift relative to glycine control is -2.87% (inactive). Regarding `O=C(Nc1ccccc1-c1ccccc1)c1ccccc1[N+](=O)[O-]`, the Tm shift relative to glycine control is -0.71% (inactive). The figure for `O=C(/C=C/c1ccccc1Cl)Nc1ccc(S(=O)(=O)Nc2ncccn2)cc1` is 3.4% (inactive). The same measure for `O=C(CN1CCN(c2ccc(F)cc2)CC1)Nc1cccc(C(F)(F)F)c1`: -4.33% (inactive). The same measure for `CC(C)N1CCC(=NNc2ccc([N+](=O)[O-])cc2S(=O)(=O)N2CCOCC2)CC1`: 0.15% (inactive). Turning to `Cc1cccc(Cn2c(N3CCN(c4ccccc4)CC3)nc3c2c(=O)n(C)c(=O)n3C)c1`, the Tm shift relative to glycine control is -1.11% (inactive). The figure for `Cc1cc(NC(C)C)n2c(nc3ccccc32)c1C#N` is 0.92% (inactive); for `Cc1ccc(S(=O)(=O)N2[C@@H](c3ccc(Br)cc3)C(C(=O)O)=C[C@H]2CC2CCCC2)cc1` it is -1.23% (inactive). The same measure for `CC(Oc1ccccc1[N+](=O)[O-])C(=O)N/N=C/c1ccoc1` (stereo unspecified): -0.52% (inactive); for `CC1=CC(=C(C#N)c2nc3ccccc3s2)C=C(C)N1c1ccc(F)cc1F`: -4.96% (inactive). The same measure for `COc1ccc(CCNC(=O)NS(=O)(=O)c2ccc(C)cc2)cc1OC`: -2.28% (inactive); for `Nc1cccc(-c2cc(-c3ccccc3)nc(-c3cccc(N)c3)n2)c1`: 42.8% (active); for `Cc1onc(-c2c(F)cccc2Cl)c1C(=O)Nc1cccc(S(=O)(=O)N2CCCCC2)c1`: -2.74% (inactive).

For the compound `COc1ccc(NC(=O)COC(=O)CNC(=O)C2CCCCC2)cc1`, the Tm shift relative to glycine control is -0.45% (inactive).

In the case of `C/C(CC(=O)NC(C)(C)C)=N\NC(=O)c1ccco1`, the Tm shift relative to glycine control was -2.4% (inactive). With `CC(=NNC(=S)N1CCCCCC1)c1ccccn1`, the Tm shift relative to glycine control was 1.26% (inactive).

Take `O=C(Nc1ccc(Cl)cc1)/C(=C1\CCCN1)[N+](=O)[O-]`: the Tm shift relative to glycine control is -1.33% (inactive). The same measure for `CC(=O)Nc1ccc(C(=O)CSc2nc3ccc(C)cc3[nH]2)cc1`: -17.4% (inactive); for `COc1ccc2c(c1)C(SCC(=O)NCc1ccccc1)CC(C)(C)O2` (stereo unspecified): -0.16% (inactive). The same measure for `COc1ccc2c(c1)C(=O)CC(c1ccccc1)O2` (stereo unspecified): -1.87% (inactive); for `Cc1ccc(S(=O)(=O)c2ccc(Cl)cc2)cc1S(=O)(=O)NC(C(=O)O)C(C)C` (stereo unspecified): -2.2% (inactive); for `O=C(NCc1ccccc1)c1ccc(S(=O)(=O)Nc2cccc(C(F)(F)F)c2)cc1`: 8.53% (inactive). Turning to `O=C(NNc1c2ccccc2nc2ccccc12)c1cc2ccccc2cc1O`, the Tm shift relative to glycine control was 30.2% (active). On to `Cc1ccc(CNC(=O)CSc2nnc3c(n2)[nH]c2ccc(F)cc23)cc1`, for which the Tm shift relative to glycine control was 2.6% (inactive). The same measure for `COc1ccc(S(=O)(=O)N(C)C[C@H]2Oc3c(NC(=O)Nc4ccc5c(c4)OCO5)cccc3C(=O)N([C@H](C)CO)C[C@@H]2C)cc1`: -34% (inactive). The same measure for `CCOC(=O)Cc1csc(NC(=O)COc2ccc3c(C)cc(=O)oc3c2)n1`: -1.92% (inactive). The same measure for `O=C(/C=C/c1ccco1)Nc1cccc(-c2nc3ccccc3[nH]2)c1`: 22.5% (active); for `CC1CCCC(NC(=O)c2cc(S(=O)(=O)N3CCCCC3)ccc2Cl)C1C` (stereo unspecified): -1.61% (inactive).

Turning to `O=C(Nc1cc(S(=O)(=O)Nc2ccc(Cl)cc2)ccc1O)c1ccc(F)cc1F`, the Tm shift relative to glycine control was 37.7% (active).

For `Cc1[nH]c2ccccc2c1C(=O)COC(=O)c1c(-c2ccccc2)noc1C`, the Tm shift relative to glycine control was 18.8% (active). The figure for `OCCCC1CCCCN1Cc1nc(Cc2ccccc2Cl)no1` (stereo unspecified) is 0.08% (inactive). Regarding `CCN(Cc1ccncc1)C(=O)c1cccc(S(=O)(=O)N2CCOCC2)c1`, the Tm shift relative to glycine control was 0.46% (inactive). The same measure for `Cc1cc(NC(=O)C(C)SCC(=O)Nc2cccc(S(=O)(=O)N3CCCCCC3)c2)no1` (stereo unspecified): -1.57% (inactive). The figure for `CCCc1cc(-c2nc(-c3ccc(C)cc3)cs2)ccn1` is -8.16% (inactive).
